Laboratory results: the supplement of paper PMC10849652
About 7,900 targets were measured; listed, in parts, are those with a hit and a random draw of the rest. About 0.6% of all pairs of compound and target were hits. Values without a mark were called inactive.

What was measured:
Experiment in all cases: log2 fold change, soluble protein after heating vs DMSO (PISA); higher = thermal stabilisation; K562 cells, 10 uM, 30 min; active = over 0.2 and 3.5 SD of the protein, either way, in both replicates (recomputed)
[1] = compound: C1COCCN1CCN2C3=CC=CC=C3N=C2NC(=O)C4=CC(=CC=C4)[N+](=O)[O-] [IRAK-1-4 Inhibitor I]
Procedure, shortened: (§1)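 Thermal stability values are relative to control samples and come from duplicates. They are expressed as log2 fold changes. For measurement, K562 cells (2×10^6 cells/mL) received 10 μM compound for 30 min, and aliquots were heated for 3 min over 48°C-58°C, pooled, and extracted at 4°C in PBS with 0.5% NP-40. Soluble protein, the supernatant after 21,000xg for 90 min, was quantified by TMTpro 16plex LC-MS/MS with equalised channel sums.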

[2] = compound: C=CC(=O)N1CCC[C@@H](n2nc(-c3ccc(Oc4ccccc4)cc3)c3c(N)ncnc32)C1 [ibrutinib]
Procedure, shortened: as §1

[3] = compound: CC(=O)c1cnc2ccc(-c3cc(Cl)c(O)c(Cl)c3)nc2c1N[C@H]1CC[C@H](CN(C)C)CC1
Procedure, shortened: as §1

[4] = compound: CC(C)(C)Cn1c(N)nc2ccc(-c3[nH]c(C(C)(C)C)nc3-c3ccc(F)cc3)nc21 [ralimetinib]
Procedure, shortened: as §1

[5] = compound: CC(C)(O)CC(=O)NCCn1ccc2ncnc(Nc3ccc(Oc4cccc(C(F)(F)F)c4)c(Cl)c3)c21
Procedure, shortened: as §1

[6] = compound: CC(C)C1=C2N=C(C=C(N2N=C1)NCC3=CC=CC=C3)NCCCCCCN
Procedure, shortened: as §1

[7] = compound: CC(C)C[C@@H](C=O)NC(=O)[C@H](CC(C)C)NC(=O)[C@H](CC(C)C)NC(=O)OCc1ccccc1
Procedure, shortened: as §1

[8] = compound: CC(C)N(C[C@H]1O[C@@H](n2cnc3c(N)ncnc32)[C@H](O)[C@@H]1O)[C@H]1C[C@@H](CCc2nc3cc(C(C)(C)C)ccc3[nH]2)C1 [pinometostat]
Procedure, shortened: as §1

[9] = compound: CC1=C(C(CC(=O)N1)C2=CC=C(C=C2)C(F)(F)F)C(=O)NC3=C(C=C4C(=C3)C=NN4)F
Procedure, shortened: as §1

[10] = compound: CC1=C(C2=C(C=C1)C(=O)C3=CC=CC=C3N2CCCN)C
Procedure, shortened: as §1

Chain of UniProt Q9NQZ5 (Q9NQZ5 whole entry, looked up): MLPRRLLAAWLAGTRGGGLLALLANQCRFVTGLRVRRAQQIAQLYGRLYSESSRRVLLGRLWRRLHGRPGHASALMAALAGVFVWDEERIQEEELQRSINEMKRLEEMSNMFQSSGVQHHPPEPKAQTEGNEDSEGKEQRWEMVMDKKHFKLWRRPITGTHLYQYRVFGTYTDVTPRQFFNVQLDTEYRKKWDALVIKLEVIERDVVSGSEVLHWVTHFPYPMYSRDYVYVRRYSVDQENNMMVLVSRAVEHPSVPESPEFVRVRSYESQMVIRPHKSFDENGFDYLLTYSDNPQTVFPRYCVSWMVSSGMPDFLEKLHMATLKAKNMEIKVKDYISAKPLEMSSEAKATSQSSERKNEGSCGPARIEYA
Chain of UniProt Q16594 (Q16594 whole entry, looked up): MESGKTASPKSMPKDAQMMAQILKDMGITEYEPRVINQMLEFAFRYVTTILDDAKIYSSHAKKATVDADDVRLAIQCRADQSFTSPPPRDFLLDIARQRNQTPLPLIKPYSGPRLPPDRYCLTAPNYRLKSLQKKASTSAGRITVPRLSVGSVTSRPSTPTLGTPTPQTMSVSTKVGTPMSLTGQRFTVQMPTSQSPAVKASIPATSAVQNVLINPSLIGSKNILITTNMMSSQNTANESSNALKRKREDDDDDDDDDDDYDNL
Chain of UniProt Q9NS93 (Q9NS93 whole entry, looked up): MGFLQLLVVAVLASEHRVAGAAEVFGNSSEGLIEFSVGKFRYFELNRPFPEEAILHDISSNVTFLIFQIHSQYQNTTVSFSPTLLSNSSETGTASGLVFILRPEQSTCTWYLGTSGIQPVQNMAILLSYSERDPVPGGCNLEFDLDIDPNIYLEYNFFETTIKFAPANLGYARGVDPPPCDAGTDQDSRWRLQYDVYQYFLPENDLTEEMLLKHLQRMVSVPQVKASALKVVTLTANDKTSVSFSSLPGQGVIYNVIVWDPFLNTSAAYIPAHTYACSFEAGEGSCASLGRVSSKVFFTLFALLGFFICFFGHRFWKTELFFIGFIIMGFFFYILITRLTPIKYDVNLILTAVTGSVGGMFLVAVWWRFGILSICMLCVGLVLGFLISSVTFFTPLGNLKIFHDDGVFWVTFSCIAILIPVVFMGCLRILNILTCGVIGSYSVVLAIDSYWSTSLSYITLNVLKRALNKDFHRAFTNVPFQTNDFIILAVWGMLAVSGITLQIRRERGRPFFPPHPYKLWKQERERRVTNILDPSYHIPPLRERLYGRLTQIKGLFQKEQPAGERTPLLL
Chain of UniProt P51687 (P51687 whole entry, looked up): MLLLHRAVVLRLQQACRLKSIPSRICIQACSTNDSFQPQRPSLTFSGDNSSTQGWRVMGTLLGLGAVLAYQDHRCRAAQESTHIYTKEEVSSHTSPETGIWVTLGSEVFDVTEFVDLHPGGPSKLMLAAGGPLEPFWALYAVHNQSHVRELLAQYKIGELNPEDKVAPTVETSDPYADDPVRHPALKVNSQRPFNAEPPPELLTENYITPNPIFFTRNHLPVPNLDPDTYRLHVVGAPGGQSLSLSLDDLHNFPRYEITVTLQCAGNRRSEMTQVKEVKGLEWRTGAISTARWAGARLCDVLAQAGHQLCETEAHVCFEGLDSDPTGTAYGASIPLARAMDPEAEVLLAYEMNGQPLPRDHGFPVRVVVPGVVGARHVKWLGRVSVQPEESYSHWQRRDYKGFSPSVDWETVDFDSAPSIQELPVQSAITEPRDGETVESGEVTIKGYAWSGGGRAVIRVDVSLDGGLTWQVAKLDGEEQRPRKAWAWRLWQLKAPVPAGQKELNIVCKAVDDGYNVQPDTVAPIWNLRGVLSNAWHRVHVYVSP
Chain of UniProt Q969G3 (Q969G3 whole entry, looked up): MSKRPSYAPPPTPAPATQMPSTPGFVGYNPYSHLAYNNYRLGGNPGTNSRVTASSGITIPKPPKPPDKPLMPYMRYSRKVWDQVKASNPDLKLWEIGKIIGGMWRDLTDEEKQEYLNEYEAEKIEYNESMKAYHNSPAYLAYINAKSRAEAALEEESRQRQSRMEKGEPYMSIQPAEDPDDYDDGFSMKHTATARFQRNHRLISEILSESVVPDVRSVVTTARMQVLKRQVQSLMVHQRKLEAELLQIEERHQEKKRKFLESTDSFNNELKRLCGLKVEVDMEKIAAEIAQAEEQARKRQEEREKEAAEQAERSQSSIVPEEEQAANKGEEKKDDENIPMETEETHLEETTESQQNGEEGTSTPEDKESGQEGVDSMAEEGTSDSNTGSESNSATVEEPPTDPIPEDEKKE
Chain of UniProt P35711 (P35711 whole entry, looked up): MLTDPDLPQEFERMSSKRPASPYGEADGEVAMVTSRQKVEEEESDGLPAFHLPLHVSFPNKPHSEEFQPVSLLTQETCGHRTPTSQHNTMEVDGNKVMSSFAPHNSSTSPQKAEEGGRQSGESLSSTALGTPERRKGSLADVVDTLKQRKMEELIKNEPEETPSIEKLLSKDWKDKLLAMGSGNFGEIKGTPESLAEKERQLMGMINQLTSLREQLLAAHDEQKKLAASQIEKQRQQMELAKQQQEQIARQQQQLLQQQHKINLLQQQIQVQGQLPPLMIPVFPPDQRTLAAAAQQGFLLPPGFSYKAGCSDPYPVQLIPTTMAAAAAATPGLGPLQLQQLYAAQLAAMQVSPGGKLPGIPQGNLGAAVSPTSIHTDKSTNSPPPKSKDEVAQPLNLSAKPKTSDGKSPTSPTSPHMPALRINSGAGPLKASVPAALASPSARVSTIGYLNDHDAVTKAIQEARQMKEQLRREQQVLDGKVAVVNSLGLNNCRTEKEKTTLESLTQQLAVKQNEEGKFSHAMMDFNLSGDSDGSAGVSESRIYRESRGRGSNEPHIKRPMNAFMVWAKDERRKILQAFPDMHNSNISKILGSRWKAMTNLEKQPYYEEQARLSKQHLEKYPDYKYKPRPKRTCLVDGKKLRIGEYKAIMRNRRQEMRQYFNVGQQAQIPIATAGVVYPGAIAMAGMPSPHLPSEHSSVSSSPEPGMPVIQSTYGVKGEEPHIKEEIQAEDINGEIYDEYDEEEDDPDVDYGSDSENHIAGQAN
Chain of UniProt Q9BYN0 (Q9BYN0 whole entry, looked up): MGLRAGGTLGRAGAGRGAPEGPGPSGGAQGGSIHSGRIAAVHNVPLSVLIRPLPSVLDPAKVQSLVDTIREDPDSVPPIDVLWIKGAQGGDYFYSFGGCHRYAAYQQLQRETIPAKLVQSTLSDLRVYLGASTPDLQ
Chain of UniProt O15198 (O15198 whole entry, looked up): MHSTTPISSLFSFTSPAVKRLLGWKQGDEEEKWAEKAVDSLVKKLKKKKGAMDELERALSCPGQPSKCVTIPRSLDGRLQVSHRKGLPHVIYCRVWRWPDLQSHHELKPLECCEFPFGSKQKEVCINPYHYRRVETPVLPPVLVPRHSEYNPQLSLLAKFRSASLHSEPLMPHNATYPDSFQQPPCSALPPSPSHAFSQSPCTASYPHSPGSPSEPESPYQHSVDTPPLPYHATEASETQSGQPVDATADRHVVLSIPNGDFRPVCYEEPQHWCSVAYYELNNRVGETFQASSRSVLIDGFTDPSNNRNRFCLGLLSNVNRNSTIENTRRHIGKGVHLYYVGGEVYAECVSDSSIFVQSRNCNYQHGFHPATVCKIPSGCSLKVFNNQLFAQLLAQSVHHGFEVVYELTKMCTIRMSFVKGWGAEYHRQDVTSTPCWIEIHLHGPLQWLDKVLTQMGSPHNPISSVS
Chain of UniProt Q96DI7 (Q96DI7 whole entry, looked up): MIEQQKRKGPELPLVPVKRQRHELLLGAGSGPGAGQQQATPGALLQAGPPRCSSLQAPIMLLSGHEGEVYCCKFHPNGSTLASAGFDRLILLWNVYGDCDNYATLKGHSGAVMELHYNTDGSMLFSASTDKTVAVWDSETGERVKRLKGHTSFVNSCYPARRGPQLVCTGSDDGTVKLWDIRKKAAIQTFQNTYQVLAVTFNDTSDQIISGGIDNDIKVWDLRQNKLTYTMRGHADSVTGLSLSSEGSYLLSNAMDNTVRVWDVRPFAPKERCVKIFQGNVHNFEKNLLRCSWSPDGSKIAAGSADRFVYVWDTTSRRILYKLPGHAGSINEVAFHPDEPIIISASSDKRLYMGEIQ
Chain of UniProt Q9BWG4 (Q9BWG4 whole entry, looked up): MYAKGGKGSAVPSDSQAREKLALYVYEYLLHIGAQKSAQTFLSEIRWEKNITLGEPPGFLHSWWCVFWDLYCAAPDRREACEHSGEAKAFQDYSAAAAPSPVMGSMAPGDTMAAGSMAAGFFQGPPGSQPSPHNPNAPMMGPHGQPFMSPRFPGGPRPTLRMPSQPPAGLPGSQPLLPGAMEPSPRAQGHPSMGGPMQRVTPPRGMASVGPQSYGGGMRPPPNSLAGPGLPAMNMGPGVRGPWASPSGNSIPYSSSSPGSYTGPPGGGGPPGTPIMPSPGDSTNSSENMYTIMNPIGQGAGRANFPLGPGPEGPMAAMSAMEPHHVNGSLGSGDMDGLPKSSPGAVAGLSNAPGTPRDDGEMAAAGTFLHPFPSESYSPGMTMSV
Chain of UniProt Q15208 (Q15208 whole entry, looked up): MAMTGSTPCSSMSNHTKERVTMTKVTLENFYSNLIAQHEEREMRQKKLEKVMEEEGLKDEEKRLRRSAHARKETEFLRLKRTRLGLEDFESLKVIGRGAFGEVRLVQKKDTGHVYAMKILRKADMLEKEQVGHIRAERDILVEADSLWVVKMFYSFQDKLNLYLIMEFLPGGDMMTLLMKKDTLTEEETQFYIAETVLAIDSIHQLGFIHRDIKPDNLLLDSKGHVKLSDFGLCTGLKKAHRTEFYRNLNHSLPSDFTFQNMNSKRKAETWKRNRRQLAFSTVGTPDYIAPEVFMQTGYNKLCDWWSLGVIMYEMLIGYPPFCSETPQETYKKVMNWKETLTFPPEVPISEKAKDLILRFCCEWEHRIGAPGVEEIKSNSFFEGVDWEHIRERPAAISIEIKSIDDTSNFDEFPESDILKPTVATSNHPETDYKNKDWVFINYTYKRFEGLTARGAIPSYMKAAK
Chain of UniProt O60493 (O60493 whole entry, looked up): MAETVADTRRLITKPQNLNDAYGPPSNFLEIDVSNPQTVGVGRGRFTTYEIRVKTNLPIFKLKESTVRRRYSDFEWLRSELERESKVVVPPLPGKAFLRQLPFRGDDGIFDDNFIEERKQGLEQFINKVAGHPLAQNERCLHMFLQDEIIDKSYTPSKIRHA

Row | Target | log2 fold change [1] | log2 fold change [2] | log2 fold change [3] | log2 fold change [4] | log2 fold change [5] | log2 fold change [6] | log2 fold change [7] | log2 fold change [8] | log2 fold change [9] | log2 fold change [10]
1 | STX17 (UniProt P56962) | -0.062 | 0.002 | 0.031 | 0.037 | -0.063 | -0.235 | 0.028 | 0.006 | 0.062 | 0.138
2 | STAT5A (UniProt P42229) | -0.116 | -0.088 | -0.164 | 0.046 | 0.019 | -0.053 | 0.006 | 0.033 | -0.002 | -0.009
3 | SNRNP40 (UniProt Q96DI7) | -0.016 | 0.045 | 0.068 | -0.026 | 0.086 | 0.177 | 0.038 | -0.019 | -0.1 | 1.03 (active)
4 | SMAD9 (UniProt O15198) | -0.033 | 0.007 | -0.092 | -0.087 | -0.022 | 0.005 | 0.06 | 0.024 | 0.039 | 0.017
5 | SLC25A38 (UniProt Q96DW6) | 0.005 | -0.001 | 0.003 | -0.053 | 0.035 | 0.049 | -0.018 | -0.03 | 0.012 | 0.01
6 | STEAP3 isoform 2 (UniProt Q658P3) | -0.002 | -0.005 | -0.067 | 0.013 | -0.087 | -0.011 | 0.032 | 0.043 | 0.019 | 0.044
7 | TBC1D5 isoform 2 (UniProt Q92609) | -0.022 | -0.01 | -0.009 | 0.023 | -0.179 | -0.325 (active) | 0.076 | 0.003 | 0.01 | 0.02
8 | SPTBN1 (UniProt Q01082) | -0.079 | -0.013 | -0.033 | 0.08 | 0.043 | -0.094 | 0.024 | 0.044 | -0.012 | -0.001
9 | SRXN1 (UniProt Q9BYN0) | -0.291 | -0.013 | 0.12 | -0.134 | -0.201 | – | -0.024 | 0.187 | 0.045 | -0.026
10 | SLK isoform 2 (UniProt Q9H2G2) | -0.008 | -0.123 | 0.04 | 0.005 | -0.216 | 0.002 | 0.022 | 0.022 | -0.025 | 0.073
11 | SOX5 (UniProt P35711) | 0.067 | 0.115 | -0.028 | 0.037 | – | -0.086 | 0.368 | -0.088 | -0.051 | -0.081
12 | TBK1 (UniProt Q9UHD2) | -0.046 | -0.019 | -0.162 | 0.024 | -0.067 | -0.208 | 0.046 | 0.087 | 0.028 | -0.091
13 | TBC1D24 (UniProt Q9ULP9) | -0.025 | 0.022 | -0.415 (active) | -0.086 | -0.057 | -0.09 | -0.053 | 0.04 | 0.047 | 0.142
14 | STAM2 (UniProt O75886) | 0.033 | 0.008 | -0.018 | 0.034 | 0.038 | -0.131 | 0.018 | 0.014 | -0.063 | 0.004
15 | SSBP4 (UniProt Q9BWG4) | 0.013 | 0.001 | -0.081 | -0.131 | – | 0.058 | 0.011 | 0.09 | 0.013 | 0.015
16 | STARD3 (UniProt Q14849) | -0.075 | 0.23 | -0.033 | 0.033 | -0.075 | -0.429 (active) | 0.122 | 0 | 0.222 | -0.044
17 | SSB (UniProt P05455) | -0.006 | -0.038 | -0.209 | 0.017 | 0.001 | -0.038 | 0.011 | -0.005 | 0.071 | -0.474 (active)
18 | TBP (UniProt P20226) | 0.018 | -0.029 | 0.091 | -0.016 | 0.036 | – | -0.002 | -0.019 | -0.046 | 0.528 (active)
19 | TAF9 (UniProt Q16594) | -0.029 | 0.027 | 0.049 | 0.025 | 0.069 | 0.024 | 0.112 | -0.072 | 0 | -0.005
20 | SRP68 (UniProt Q9UHB9) | -0.118 | -0.037 | 0.014 | 0.071 | -0.065 | -0.272 | 0.065 | 0.145 | -0.016 | -0.345 (active)
21 | SUPT5H (UniProt O00267) | -0.009 | -0.068 | 0.066 | -0.009 | -0.065 | -0.046 | 0.013 | -0.017 | -0.035 | -0.08
22 | SUOX (UniProt P51687) | 0.123 | -0.007 | 0.003 | 0.012 | -0.022 | 0.042 | 0.013 | 0.016 | 0.039 | 0.02
23 | STK38 (UniProt Q15208) | 0.004 | -0.073 | -0.308 (active) | 0.101 | -0.085 | -0.089 | 0.016 | 0.058 | 0.038 | -0.026
24 | SNX3 (UniProt O60493) | -0.049 | 0.011 | -0.028 | -0.059 | -0.104 | -0.187 | 0.084 | 0.073 | -0.022 | 0.053
25 | STARD7 (UniProt Q9NQZ5) | -0.012 | 0.055 | -0.026 | -0.01 | -0.051 | -0.057 | 0.028 | -0.009 | -0.019 | -0.003
26 | SYK (UniProt P43405) | -0.192 | 0.056 | -0.277 | 0.241 | -0.1 | 0.128 | 0.048 | 0.19 | – | -0.425
27 | TANGO6 (UniProt Q9C0B7) | -0.117 | -0.077 | 0.052 | 0.197 | -0.153 | -0.098 | -0.068 | 0 | 0.013 | 0.006
28 | TM7SF3 (UniProt Q9NS93) | -0.06 | 0.014 | 0.055 | -0.068 | – | -0.485 (active) | 0.01 | -0.036 | 0.016 | 0.057
29 | SLC27A4 (UniProt Q6P1M0) | -0.042 | 0.022 | -0.034 | 0.003 | 0.072 | -0.11 | -0.044 | 0.039 | 0.047 | 0.104
30 | SMARCE1 (UniProt Q969G3) | -0.29 | 0.185 | -0.006 | 0.163 | -0.043 | -0.128 | -0.037 | -0.031 | 0.21 | -0.091
